Measured values: ChEMBL document CHEMBL1157539, “Thousands of chemical starting points for antimalarial lead identification” (Nature, 2010)

What was measured:
Type in all cases: functional
Plasmodium falciparum [1] = assay: GSK_TCMDC: Inhibition of Plasmodium falciparum 3D7 in whole red blood cells, using parasite LDH activity as an index of growth. Test compounds present at 2uM
Plasmodium falciparum [2] = assay: GSK_TCMDC: Inhibition of Plasmodium falciparum Dd2 in whole red blood cells, using parasite LDH activity as an index of growth. Test compounds present at 2uM
HepG2 = assay: GSK_TCMDC: Percent inhibition of human HepG2 cell line. Test compounds present at 10uM.

| Structure (SMILES) | Inhibition (Plasmodium falciparum [1]) | Inhibition (Plasmodium falciparum [2]) | Inhibition (HepG2) |
| --- | --- | --- | --- |
| CCN1CCC(N(CCCCCCCCc2ccc(C(F)(F)F)cc2)C(=O)Cn2c(CCc3cccc(F)c3F)cc(=O)c3ccccc32)CC1.O=C(O)C(O)C(O)C(=O)O | 88% | 65% | 89% |
| O=C(/C=C/c1ccc(Cl)cc1)NCCCCCN1CCCC(C(=O)Nc2cccc(Cl)c2)C1 (configuration not stated) | 96% | 4% | 21% |
| COc1ccc2ncc(F)c([C@H](O)CN3CCC(NCc4cc5c(cn4)OCCO5)CC3)c2c1.Cl | 100% | 97% | 5% |
| Br.CC1(C)NC(N)=NC(=N)N1OCCOc1ccc2ccccc2c1 | 93% | 96% | 70% |
| CC(C)C[C@H](NC(=O)c1ccc(OCCN2CCOCC2)cc1)C(=O)N[C@H](/C=N/N1CC(=O)NC1=O)CCc1ccccc1 | 88% | 67% | 10% |
| CCOP(=O)(OCC)c1ccc(OC)c(-c2ccc[nH]2)c1 | 95% | 10% | 0% |
| FC(F)(F)Oc1ccc(-c2cnc3ccc(NCc4ccncc4)nn23)cc1 | 97% | 54% | 19% |
| CCCc1ccc(NC(=O)c2ccc(CN3CCCN(Cc4cccc(O)c4)CC3)cc2)cc1.O=C(O)C(F)(F)F | 100% | 63% | 51% |
| COC(=O)c1ccc2nc(-c3ccc(/C=C/C(=O)NCc4ccc(Cl)c(Cl)c4)cc3)[nH]c2c1 | 81% | 3% | 13% |
| CC1(C)CN(CCC2CCC(NC(=O)/C=C/c3ccc(F)cc3F)CC2)Cc2ccc(C#N)cc21.Cl (configuration not stated) | 88% | 77% | 39% |
| Cc1c(F)cc(C(=O)NC2CC2)cc1-c1ccc2c(cnn2S(=O)(=O)c2cccs2)c1 | 92% | 68% | 32% |
| O=C(NCc1cccc2ccccc12)c1ccc(CNC2CCN(Cc3ccccc3)CC2)cc1.O=C(O)C(F)(F)F | 100% | 88% | 15% |
| CSc1ccc(CN2CCC(NC(=O)c3ccc(-c4ccc(N(C)C)cc4)s3)CC2)cc1.O=C(O)C(F)(F)F | 86% | 26% | 30% |
| O=C(Nc1cccc(-c2ccc(-c3nc4cc(C(F)(F)F)ccc4[nH]3)cc2)c1)Nc1ccc(Cl)c(Cl)c1 | 100% | 51% | 93% |
| COc1cc(Nc2ccnc3cc(-c4ccccn4)ccc23)cc(OC)c1OC.Cl | 91% | 0% | 0% |
| O=C(Nc1cccc(CN2CCN(Cc3ccc(O)cc3)CC2)c1)c1cc2ccccc2s1.O=C(O)C(F)(F)F | 100% | 26% | 15% |
| N=c1[nH]c2cccc3ccc4cccc1c4c32 | 100% | 69% | 26% |
| Cl.O=c1n(CC2CCCCC2)c2cc(Cl)cc(OCCNc3ccncc3)c2n1CC1CCCCC1 | 100% | 64% | 2% |
| COc1ccc(CN2CCC(N3CC(c4ccccc4)(c4ccccc4)OCC3=O)C2)c(O)c1.O=C(O)C(F)(F)F (configuration not stated) | 96% | 27% | 10% |
| CC(C)CNCc1cccc(-c2ccc(CNc3ccc(C(=O)c4ccccc4)cc3)cc2)c1.O=C(O)C(F)(F)F | 97% | 0% | 10% |
| O=[N+]([O-])c1c(O)nc2c(c1O)CCC2 | 97% | 1% | 9% |
| CCOC(=O)c1c(NC(NC(=O)c2ccc(C(C)(C)C)cc2)C(Cl)(Cl)Cl)sc2c1CCCC2 (configuration not stated) | 98% | 94% | 1% |
| CC1(CCc2ccccc2)N=C(Nc2ccc(Cl)cc2)N=C(N)C1c1ccc(Cl)c(Cl)c1 (configuration not stated) | 100% | 98% | 81% |
| Nc1c(Cl)cc(C(O)CNCCCCCCOCCc2ccc(O)cc2)cc1Cl.O=C(O)/C=C/C(=O)O (configuration not stated) | 97% | 97% | 13% |
| O=C(O)C(F)(F)F.Oc1ccc(CCCNc2nc(NCc3cccc4ccccc34)nc(N3CCNCC3)n2)cc1 | 100% | 4% | 9% |
| COc1ccc(-c2c3c(=O)n(C)c(=O)n(C)c3c3nnc4ccccc4n23)cc1 | 96% | 86% | 0% |
| CC(=O)N(C)C1CCN(Cc2cccc(-c3ccc(-c4nc5cc(C(F)(F)F)ccc5[nH]4)cc3)c2)C1.O=C(O)C(F)(F)F (configuration not stated) | 100% | 94% | 31% |
| O=C(N[C@H]1CCN(CCc2ccc(O[C@H]3CCNC3)c(F)c2)C1)c1ccc(Cl)c(Cl)c1.O=C(O)C(F)(F)F | 95% | 23% | 39% |
| Br.CC1(C)NC(N)=NC(=N)N1OCCCO | 96% | 0% | 27% |
